# Screening results (PubChem)
# A selection: hits, their analogues and other compounds. The true share with any hit is near 11%.
# Tau fibril ThT: tau fibrillization inhibition (ThT binding); P10636; recombinant tau K18 P301L, heparin-induced fibrillization, ThT fluorescence; Potency, µM (highest dose often 57.4 µM), usual class: inhibitors; 2.1% of 270,000 active; note: nearly all actives have a fitted effect of over 55% in size
# Target sequence (P10636 561-689 P618L limits assumed): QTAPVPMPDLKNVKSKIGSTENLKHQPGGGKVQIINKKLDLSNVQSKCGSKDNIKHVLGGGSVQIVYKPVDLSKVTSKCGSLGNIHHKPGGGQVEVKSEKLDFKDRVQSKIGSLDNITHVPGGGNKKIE
#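 In this qHTS, human K18 P301L tau is incubated with compound and heparin for 6 hr at 37 C, and Thioflavin T fluorescence then reports fibril load.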
# G9a block: inhibitors of human histone lysine methyltransferase G9a | G9a H3K9 monomethylation, AlphaScreen, 2 h | Potency, µM (top dose mostly 102 µM), actives largely listed as inhibitors | 8.8% of 350,000 active; note: nearly all actives have a fitted effect of over 75% in size
# Target sequence (Q96KQ7 913-1193 limits assumed): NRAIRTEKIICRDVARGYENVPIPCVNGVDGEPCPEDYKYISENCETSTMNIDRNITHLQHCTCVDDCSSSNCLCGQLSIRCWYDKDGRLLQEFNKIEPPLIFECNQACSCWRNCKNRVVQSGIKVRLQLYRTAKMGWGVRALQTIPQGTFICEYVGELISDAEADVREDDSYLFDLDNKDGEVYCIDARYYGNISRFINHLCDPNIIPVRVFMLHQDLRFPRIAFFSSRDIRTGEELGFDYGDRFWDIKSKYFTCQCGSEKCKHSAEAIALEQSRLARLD
#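 Readings reflect AlphaScreen signal from monomethyl-H3K9 antibody detection. HMT at 20 nM; substrate b-H3K9 500 nM; cofactor SAM 20 uM; 2 h RT reaction; compounds tested as titrations in qHTS with 15 min preincubation.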
# Tau fluor cs: counter-screen for tau fibril formation inhibitors; tau K18 P301L (four-repeat tau fragment) Alexa594 fluorescence, heparin fibrillization; Potency, µM (titrated, usually from 57.7 µM); 0.93% of 280,000 active; AID 1463; note: nearly all actives have a fitted effect of over 55% in size
#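 Human K18 P301L tau (15 uM unlabeled plus 0.24 uM Alexa 594-labeled, final) in 100 mM sodium acetate pH 7 was mixed with compound and 20 uM heparin and incubated 6 hr at 37 C.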
# Sfp PPTase inh: Sfp phosphopantetheinyl transferase inhibition | Q9F4F7 | Biochemical Sfp PPTase activity, qHTS | Potency, µM, most hits filed as inhibitors | AID 1490 | 3.5% of 310,000 active;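 note: the enzyme is Sfp with the accession as filed and its product quenches rhodamine fluorescence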
#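 Step 1, compound plus 15 nM Sfp-PPTase, 15 min, room temperature. Step 2, add rhodamine-CoA (5 uM) and BHQ-2-YbbR (12.5 uM). Step 3, read 525/598 nm fluorescence at 0 and 30 min.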
# FBPA coupling cs: inhibits coupling enzyme system, counter-screen for aldolase hits; AID 2472; activity change, negative = inhibition, % at 58.2 µM, hits read low; 0.67% of 290,000 active; coupling enzyme system counterscreen, AmpLite Red fluorescence; in the data active = activity change below about -30%
#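 Counterscreen lacking aldolase: glyceraldehyde-3-phosphate coupling-enzyme reagent preincubated 10 min at RT with compound (at 57.5 uM final), then substrate/coupling system with AmpLite Red added; fluorescence read at 525/598 nm after 20 min RT.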
# Tau FP inhib: inhibitors of human tau fibril formation; P10636; 0.39% of 280,000 active; K18 P301L tau heparin fibrillization, Alexa594 FP, 6 h; Potency, µM (series often up to 57.7 µM), actives largely listed as inhibitors; AID 1468; note: nearly all actives have a fitted effect of over 55% in size
#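 Human tau K18 […] P301L fragment, 15 uM unlabeled plus 0.24 uM Alexa 594-labeled tau (final), with compound and 20 uM heparin in 100 mM sodium acetate pH 7; 6 hr at 37 C, then Alexa 594 FP read.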
# Hits are given with their value; i = inactive; ? = inconclusive; nt = not tested or not shown; ! = repeats disagree; [ ] = remark or other dose. Unless noted, calls come from the whole dose curve; as a rule, active = well fitted curve in the direction sought with a large enough effect; inconclusive = small, poorly fitted or top-dose-only effect, or another doubt; inactive = no such curve, though single readings can be large; an effect the other way counts as inactive or inconclusive.
SMILES,Tau fibril ThT,G9a block,Tau fluor cs,Sfp PPTase inh,FBPA coupling cs,Tau FP inhib
COc1ccc(Cl)cc1NC(=O)Cn1c(=O)n(Cc2ccc(F)cc2)c(=O)c2cccnc21,i,i,i,nt,nt,?
Nc1ccc2oc(-c3cccc4ccccc34)nc2c1,?,i[2.33 µM],16µM[quencher],i,i,i
O=C1c2c(O)cc(O)cc2OC(c2ccc(O)c(O)c2)C1O (centres undefined),?,?,i,i,i,i
COc1cc(OC)c(/C=N/n2c(C3CCCCC3)n[nH]c2=S)c(OC)c1,nt,1.26µM,nt,i,i,nt
CSc1nsc2nc(=O)c(/C=C3\C(C)=Nc4ccccc43)c(N)n12,?,18µM,i,i,i,i
COc1cc(C)cc2oc(=O)c(CC(=O)NCc3cccc(Cl)c3)c(C)c12,i,i,i,nt,nt,i
Cc1ccc(S(=O)(=O)N(C)C)cc1NC(=S)NNC(=O)C(N)=O,i,45µM,i,i,i,i
CN(Cc1cccc(Cl)c1)C(=O)C1CCN(C(=O)Nc2ccccc2)CC1,nt,i,nt,nt,nt,nt
COc1ccc(-c2nc(SC(C)C(=O)NCC3CCCO3)n[nH]2)cc1 (centres undefined),nt,16µM,nt,nt,nt,nt
CC1CCCN(C(=O)Cn2c(=O)n(CC3CCC(C(=O)NC(C)C)CC3)c(=O)c3sccc32)C1 (centres undefined),i,i,i,nt,nt,i
Clc1ccccc1OCCCn1ccnc1,nt,25.1µM,nt,i,i,nt
C=CCC(C)(O)CCc1ccccc1 (centres undefined),i,nt,i,i,i,i
NC(=O)c1sc2nc(-c3cccnc3)ccc2c1N,nt,10µM,i,?,i,i
O=C(COc1coc(CN2CCN(c3ccccc3F)CC2)cc1=O)NCC1CCCO1 (centres undefined),nt,i[0.501 µM],nt,nt,nt,nt
Cc1ccc(CNC(=O)C2=CCN(S(=O)(=O)c3ccc(C)cc3)CC2)cc1,?,32µM,i,i,i,i
O=C(COc1ncnc2ccccc12)N1CCN(C(=O)c2ccco2)CC1,i,i,i,i,i,i
COc1ccc2nc(NC(=O)C3CC(=O)N(c4ccc5c(c4)OCCO5)C3)sc2c1 (centres undefined),nt,39.8µM,nt,nt,nt,nt
CSc1ccccc1OCc1cc(C(=O)N(C)Cc2ccc(C)o2)no1,nt,50.1µM,nt,20µM,i,nt
COc1ccccc1/C=C/C=N/n1c(-c2ccc(C)cc2)n[nH]c1=S,i,?,i,i,i,?
Cc1ccc(-c2nc3cc(N)ccc3o2)c(C)c1,?,i,i,i,i,i
O=C(CSc1ccc2ccccc2c1)Nc1ncccn1,i,45µM,i,i,i,i
Cc1ccc(C2=NN(C(=O)CCl)C(c3ccco3)C2)o1 (centres undefined),nt,39.8µM,nt,i,i,nt
C(=N\Nc1nn[nH]n1)/c1ccccc1,i,35.5µM,i,44.7µM,i,i
CCSc1nnc(NC(=O)CSc2nnc(CNC(=O)c3ccc(OC)cc3)o2)s1,i,i,i,i,i,?
CC1CCCC(C)N1/N=C/C=C/c1ccccc1[N+](=O)[O-] (centres undefined),?,32µM,i,i,i,i
SMILES,Tau fibril ThT,G9a block,Tau fluor cs,Sfp PPTase inh,FBPA coupling cs,Tau FP inhib
O=c1c(-c2n[nH]c(=S)o2)cccn1Cc1ccccc1,i,25µM,i,i,i,i
CC(C)=CCCC(C)CN1CCC(O)CC1 (centres undefined),i,13µM,i,i,i,i
O=C(CCc1ccccc1)NNC(=O)c1ccccc1C(=O)O,i,10µM,i,i,i,i
Cc1ccc(CNC(=O)Cn2c(=O)n(-c3ccc(C)cc3)c(=O)c3c2c2cc(C)ccc2n3C)cc1,i,i,i,nt,nt,i
CCn1c(SCC(=O)N2CCC(C)CC2)nnc1-c1ccccc1O,i,i,i,nt,nt,i
COc1ccc(CCNc2oc(COc3ccc(Br)cc3)nc2C#N)cc1OC,?,39.8µM,?,i,i,i
Cc1ccc(S(=O)(=O)N2CCC(C(=O)Nc3ccc(N4CCOCC4)cc3)CC2)cc1C,nt,16µM,nt,nt,nt,nt
C[C@H]([C@H](C)N1CC(=O)NC(=O)C1)N1CC(=O)NC(=O)C1,?,2.24µM,i,?,i,?
Cc1c(C(=O)Nc2ccncc2)sc2nc(-c3ccccc3)cn12,i,?,i,i,i,i
CCOc1ccc(OCC(=O)Nc2nccs2)cc1,i,35µM,i,i,i,i
Cc1cc(N2CCC(C)CC2)nc2ccc(NC(=O)/C=C/c3cccc(Cl)c3)cc12,6.3µM,i,14µM[quencher],nt,nt,i
O=C(c1ccc(Br)cc1)N1CCN(CCc2ccncc2)CC1,i,i,i,nt,nt,i
CC1(C)c2ccccc2N(CC(N)=O)C12C=Cc1ccccc1O2 (centres undefined),i,i,i,i,i,i
Cn1cnnc1SCC(=O)c1cc2ccccc2oc1=O,28µM,?,?,i,i,?
Cc1ccccc1N1CC(c2nnc(NC(=O)c3ccco3)s2)CC1=O (centres undefined),i,8.9µM,i,nt,nt,i
CC(=O)N1N=C(c2ccc(C)o2)CC1c1cccc(F)c1 (centres undefined),i,nt,i,39.8µM,i,i
Cc1ccc(N(CC(=O)N2CCOCC2)S(=O)(=O)c2ccccc2)cc1,i,i,i,i,i,i
COC(=O)CCC(=O)OC1(C)C(=O)C2=CN(CCCOC(C)C)C(c3ccc(OC)cc3)=CC2=C(Br)C1=O (centres undefined),16µM,i[12.7 µM],i,i,-41,?
COc1cc2ccc(=O)oc2c(O)c1O,?,nt,i,40µM!,i,?
NC(=O)c1ccc(NC(=O)C2CC(=O)N(c3ccc4c(c3)OCCO4)C2)cc1 (centres undefined),nt,i[12.7 µM],nt,nt,nt,nt
CCOC(=O)N1CCN(Cc2nc(N)nc(Nc3ccc(C)cc3C)n2)CC1,i,i,i,i,i,i
CC1CCc2c(sc(NC(=O)c3cc(-c4ccc(Br)cc4)on3)c2C(N)=O)C1 (centres undefined),?,i,i,nt,nt,i
O=C1C2C3C=CC(C3)C2C(=O)N1c1ccccc1 (centres undefined),i,i[12.7 µM],i,i,i,i
COC(=O)c1ccc(N2CCN(CC(=O)c3ccc(-c4ccccc4)cc3)CC2)c([N+](=O)[O-])c1,?,45µM,i,?,i,i
O=C(c1cnccn1)N1CCC[C@@]2(CCN(Cc3cc(C(F)(F)F)cc(C(F)(F)F)c3)C2)C1,nt,i[12.7 µM],nt,i,i,nt
COc1cc(/C=C2/C(=N)N3C(=NC2=O)SN=C3S(C)(=O)=O)ccc1OS(=O)(=O)c1ccc(C)cc1,nt,?,nt,i,i,nt
Cc1cc(C)c2c(c1)c(C)cc1nnc(SCC(=O)c3cccs3)n12,i,3.2µM,i,i,i,i
COc1ccc(-c2nc3ccccn3c2/N=C/c2ccc(OC)c(OC)c2)cc1O,?,?,i,i,i,i
